# Compound activity from PubChem BioAssay.
# Shown are actives, neighbours in structure and some others; about 19% of the full set was active somewhere.
# DT40 TDP1 CPT: growth inhibition of DT40 Tdp1-/-;hTDP1 cells with camptothecin (screen for TDP1 inhibitors) | Potency, µM (titrated, usually from 46.2 µM), inactives show at the highest dose activity change, negative = growth inhibition, most hits filed as inhibitors | AID 686979 | actives 12% (n = 420,000) | chicken DT40 Tdp1-/-;hTDP1 cells + 20 nM CPT, ATP luminescence, 48 h; also: nearly all actives have a fitted effect of over 55% in size
#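 Chicken DT40 Tdp1-/- cells stably complemented with human TDP1 were seeded at 400 cells/well in medium containing 20 nM camptothecin, exposed to pin-transferred compounds, and grown at 37 °C for at least 48 hr. Viability was read as ATP luminescence.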
# DT40 TDP1 no CPT: qHTS for Inhibitors of human tyrosyl-DNA phosphodiesterase 1 (TDP1): qHTS in cells in absence of CPT. DT40 Tdp1-/- hTDP1 cells, no CPT, ATP luminescence, 48 h. Potency, µM (titrated, usually from 46.2 µM), inactives show at the highest dose activity change, negative = growth inhibition, usual class: inhibitors. actives 15% (n = 420,000); also: nearly all actives have a fitted effect of over 55% in size
#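 Chicken DT40 Tdp1-/- cells complemented with human TDP1, screened without camptothecin (DMSO vehicle only), 400 cells/well. Compounds pin-transferred, cells incubated at 37 °C for at least 48 hr. Growth read as ATP-dependent luminescence (CellTiter-Glo, 30 min at RT).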
# Gal4-VP16 FLuc: counter-screen for ROR gamma inhibitors: Gal4-VP16 reporter. AID 2546. Drosophila S2 Gal4-VP16 UAS-luciferase, luminescence, 20 h. actives 3.5% (n = 310,000). Potency, µM (top dose mostly 53.6 µM), for the others: top-dose activity, negative = inhibition, usual class: inhibitors;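 also: Gal4-VP16 expression switched on by copper sulfate through the metallothionein promoter; nearly all actives have a fitted effect of over 50% in size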
# TDP1 inh: inhibitors of human tyrosyl-DNA phosphodiesterase TDP1; Q9NUW8; recombinant TDP1, AlphaScreen DNA substrate cleavage; Potency, µM (titrated, usually from 130 µM), without a hit: at the top dose activity change, negative = inhibition, usual class: inhibitors; actives 0.28% (n = 350,000); also: nearly all actives have a fitted effect of over 40% in size
#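 Compounds were preincubated with Tdp1 (1 nM final) for 15 min at room temperature before substrate (15 nM final) started a 5 min reaction; beads (10 ug/ml final) were then added for 10 min before AlphaScreen detection.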
# RORgamma inh: inhibitors of mouse ROR gamma transcriptional activity; P51450; Drosophila S2 Gal4-RORgamma UAS-luciferase reporter, 20 h; Potency, µM (top dose mostly 53.6 µM), without a hit: at the highest dose activity change, negative = inhibition, hits mostly inhibitors; actives 5.4% (n = 310,000); also: nearly all actives have a fitted effect of over 60% in size
#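 Compounds are pin-transferred onto Drosophila Schneider cells expressing a copper-inducible Gal4–ROR gamma transactivation domain fusion. After 1 hr, copper sulfate is added to 700 uM final; luciferase is read 20 hr later.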
# * marks the source's active call; other numbers are inactive results; ? = inconclusive; nt = not tested or not shown; [ ] = dose if it differs, or a comment. Calls follow the shape of the dose curve; as a rule, active = well fitted curve in the direction sought with a large enough effect; inconclusive = small, poorly fitted or top-dose-only effect, or another doubt; inactive = no such curve, though single readings can be large; an effect the other way counts as inactive or inconclusive. % is scaled to controls: 0 for no effect and ±100 for the full control effect; potency is read from the fitted curve at half-maximal effect.
SMILES,DT40 TDP1 CPT,DT40 TDP1 no CPT,Gal4-VP16 FLuc,TDP1 inh,RORgamma inh
O=C(C[n+]1cccc(NC(=O)c2ccccc2)c1)c1ccc(NC(=O)c2ccccc2)cc1,23µM*,?,17%,5%,31%
O/C(=C\c1nc2ccccc2nc1/C=C(\O)c1ccccc1)c1ccccc1,?,?,5%[10 µM],5%,10µM*
COC(=O)[C@@H]1C[C@@]2(O)[C@@H](O)[C@@H](O)[C@@H](O)C[C@H]2N1Cc1ccc(N2CCOCC2)cc1,nt,nt,3%,4%,-6%
Cn1nnnc1NCc1cccc(Cl)c1,-15%,0%,5%,-2%,-9%
O=c1c2c([N+](=O)[O-])cc([N+](=O)[O-])cc2sn1-c1ccc(Br)cc1,10µM*,?,10µM*,10%,8.9µM*
CN(C)[C@@H]1CCC[C@H]1OC(=O)C(c1ccccc1)c1ccccc1,-23%,?,2%,-2%,11%
Cc1nn(-c2ccccc2)c(N2CCCC2)c1/C=C1\N=C(c2ccc(F)cc2)OC1=O,-12%,-19%,1%,-3%,-16%
Cn1nc(C(=O)OCC(=O)NCCc2ccccc2)c2ccccc2c1=O,5%,4%,0%,3%,0%
Cc1ccc(S(=O)(=O)N(CC(=O)NCCSc2ccc(Cl)cc2)c2cccc(Cl)c2)cc1,?,21µM*,nt,6%,nt
CCOc1ccccc1NC(=O)c1sc2nc(-c3ccc(OC)cc3)ccc2c1N,21µM*,13µM*,nt,nt,nt
C=CCc1cc(C(=O)N2CCCCC2)ccc1O,?,?,nt,6%,-4%[0.365 µM]
CC(/C=C/c1ccccc1)=N\NC(=O)c1cc(C)nc2ccccc12,?,?,?,5%,14µM*
C=C[C@@H]1c2cccc(C)c2N(S(=O)(=O)c2ccc(C)cc2)[C@H](c2ccccc2)C1(C#N)S(=O)(=O)c1ccccc1 (stereo not given in full),?,21µM*,nt,2%,nt
Cc1ccc(-c2nc(C(=O)NCCCN(C)C)cc3c2[nH]c2ccccc23)cc1,?,23µM*,?,nt,?
CC(C)(C)C1CCc2nc(NC(=O)Cc3ccccc3)sc2C1 (stereo not given),?,?,nt,-3%,nt
Cc1ccc(-c2onc(C)c2C)cc1S(=O)(=O)N1CC(C)Oc2ccccc21 (stereo not given),?,?,-16%,1%,-13%
COc1cccc(Nc2nc(N)nc(CCl)n2)c1,13µM*,?,-21%,7%,-19%
FC(F)(F)c1ccccc1/C=N/N1CCN(Cc2ccccc2)CC1,?,?,3%,-5%,15%[10 µM]
CCC(CC)C1C(C#N)=C(N)Oc2n[nH]c(C)c21 (stereo not given),18µM*,16µM*,7%,6%,-17%
CCC(=O)Nc1cc(C(=O)OC(C(=O)c2ccc(C)c(C)c2)c2ccccc2)ccc1C (stereo not given),18µM*,?,-7%,2%,26%
O=C(NCCc1ccc(Cl)cc1)C1CCN(C(=O)N2CCOc3ccccc32)CC1,26µM*,23µM*,6%,nt,29%
CC(=O)N(CN1C(=O)CCC1=O)c1cccc(Cl)c1,5%,2%,?,5%,-16%
CCc1cc(C(c2ccncc2)N2CCN(C)CC2)c(NC(=O)c2ccccc2)s1 (stereo not given),-18%,-33%,-13%,4%,13%
CCOC(=O)c1cnc(Nc2nc3ccccc3o2)nc1CSc1ncccn1,-28%,?,nt,nt,nt
O=C(NNC(=O)c1ccc(Cl)cc1Cl)c1cnccn1,?,26µM*,?,nt,?
O=C(/C=C1\SC(=O)NC1=O)Nc1ccc(F)cc1,?,-25%,16%,10%,5%
CCOC(=O)C1=C(C)NC2=C(C(=O)C(C(=O)OCC)C(c3cccc(OC)c3)C2)C1c1ccccn1 (stereo not given),?,?,1%,0%,?
